Data on 16 molecules can be found in PubChem BioAssay.

The source made the active and inactive calls.

In assay [1] the test system is Wnt5a (protein binding on small-molecule microarray). The experiment in a line: Wnt5a binders on small-molecule microarray, primary screen, biophysical, 635/667 nm fluorescence (AID 1142).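 Further: fluorescence read at 667 nm with signal to noise per printed feature.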 Conditions: 635 nm fluorescence, higher = more signal.
The nature of assay [2]: cell viability in Huh7 cells, primary screen, cytotoxicity control for HCV replication inhibitor project, CellTiter-Glo luminescence, basal, 48 h (AID 1143).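 Further: Huh7 hepatoma cells carrying a hepatitis C replication reporter with no stimulus; test concentration not given here.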 Conditions: Huh7 HCV replicon, higher = more signal, called active from +8 up or from −8 down.
Assay [3] is described as follows: CREB reporter modulators without forskolin, primary screen, cell-based, PC12, CRE-LacZ reporter, unstimulated (AID 1145). Particulars: no forskolin, luminescence, 4.5 h, higher = more signal, called active from +8 up or from −8 down.
Assay [4] in a line: CREB reporter modulators under forskolin, primary screen, cell-based, PC12, CRE-LacZ reporter, forskolin-stimulated (AID 1146).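 Further: PC12 cells with 6xCRE LacZ reporter stimulated by forskolin 10 µM; beta-galactosidase reporter signal reflecting CREB driven transcription.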 Particulars: luminescence, 4.5 h, higher = more signal, called active from +8 up or from −8 down.
For assay [5], the target named is Streptavidin (Streptomyces avidinii) (UniProt P22629). The experiment in a line: streptavidin binders on small-molecule microarray, primary screen, artefact control for SMM compound annotation, biophysical, 635/667 nm fluorescence (AID 1147).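 Further: signal reflects streptavidin binding to arrayed compounds as a control protein.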 Particulars: streptavidin binding, higher = more signal.
The nature of assay [6]: small-molecule binders of probe aInhba, primary screen, biochemical, small-molecule microarray, 635/667 nm fluorescence (AID 1148).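 Further: score merges 667nm spot fluorescence with signal-to-noise for antibody binding to printed compounds.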 Conditions: higher = more signal.
Assay [7] concerns the target Torsin-1A (Homo sapiens) (UniProt O14656). The experiment in a line: torsin A binders from cell lysate, primary screen, small-molecule microarray, wild-type, 635/667 nm (AID 1149). Particulars: COS7 hTOR1A-WT lysate, 635 nm fluorescence, higher = more signal.
For assay [8] the target is unchanged. The experiment in a line: small-molecule binders of mutant TOR1A in lysate, primary screen, cell lysate, small-molecule microarray, COS7 lysate, 635/667 nm fluorescence (AID 1150).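 Further: score pools 667 nm emission and signal to noise measuring lysate protein binding.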 Conditions: COS7 hTOR1A mutant lysate, 635 nm fluorescence, higher = more signal.
Assay [9] concerns Sonic hedgehog protein (Shh). The experiment in a line: small-molecule binders of Shh protein, primary screen, biochemical, small-molecule microarray, 635/667 nm fluorescence (AID 1151).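 Further: Shh protein binding to compounds spotted on small-molecule microarray slides; score combines spot fluorescence intensity with signal-to-noise across triplicate slides.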 Particulars: small-molecule microarray binding, 635 nm fluorescence; higher = more signal.

Torsin-1A (Homo sapiens), sequence (O14656 whole entry, looked up): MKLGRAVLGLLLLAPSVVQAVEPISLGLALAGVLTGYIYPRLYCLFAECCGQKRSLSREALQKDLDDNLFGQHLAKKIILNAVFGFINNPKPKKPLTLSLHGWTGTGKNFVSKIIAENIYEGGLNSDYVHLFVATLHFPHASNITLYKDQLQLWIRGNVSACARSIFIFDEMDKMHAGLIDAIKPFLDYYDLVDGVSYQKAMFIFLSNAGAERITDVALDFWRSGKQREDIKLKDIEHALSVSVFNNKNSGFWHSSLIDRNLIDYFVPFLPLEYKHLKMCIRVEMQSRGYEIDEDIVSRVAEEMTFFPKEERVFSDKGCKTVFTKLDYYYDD
Streptavidin (Streptomyces avidinii), sequence (P22629 whole entry, looked up): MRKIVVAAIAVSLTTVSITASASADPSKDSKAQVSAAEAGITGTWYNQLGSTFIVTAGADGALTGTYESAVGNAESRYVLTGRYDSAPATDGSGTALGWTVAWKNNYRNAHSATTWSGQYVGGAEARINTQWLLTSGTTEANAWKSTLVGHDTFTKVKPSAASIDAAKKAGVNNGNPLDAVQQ

With `CC(C)[Si](OCCCNS(=O)(=O)c1ccc(Br)cc1)(C(C)C)C(C)C`, the composite z-score in assay [1] turned out to be 0.0488; in [5], 0.623; in assay [6], 0.0161; in assay [7], 0.923; in assay [8] it was 0.31; in [9], 0.72. Further, the z-score in assay [2] was -5.53 (inactive); in assay [3], -0.752 (inactive); in assay [4], -0.4 (inactive).

Take `CN1C2C=C(c3ccc(CO)cc3)C(C3C(=O)N(C(N)=O)C(=O)C32)C1c1cccs1` (centres undefined): the composite z-score in assay [1] was -0.25; in assay [5], -0.487; in assay [6], -0.0791; in [7], 0.0899; in assay [8] it was 0.782; in [9], 1.4. For the same molecule, the z-score in [2] is -0.975 (inactive); in assay [3], 2.09 (inactive); in [4] it was -1.5 (inactive).

Turning to `CCN1C(C)=C(C(=O)OC)[C@@H](c2ccccc2)N2C(=O)[C@@]3(C(=O)OC)O[C@@]12[C@@H]1C(=O)N(c2ccccc2)C(=O)[C@@H]13`, the composite z-score was 0.313 in assay [1]; 0.424 in assay [5]; -0.211 in assay [6]; 0.224 in [7]; 0.644 in assay [8]; 0.798 in [9]. Moreover, the z-score is -1.77 (inactive) in [2], 0.384 (inactive) in assay [3] and -1.28 (inactive) in assay [4].

For `C[C@]1(C(=O)NCc2ccccc2)c2ccccc2C(=O)N(Cc2cc(C(F)(F)F)cc(C(F)(F)F)c2)[C@H]1c1ccc(CO)cc1`, the composite z-score was 0.944 in assay [1]; 0.157 in assay [5]; 0.447 in [6]; 0.462 in [7]; 0.334 in assay [8]; 1.51 in assay [9]. The z-score in assay [2] is -5.26 (inactive); in [3], -0.735 (inactive); in assay [4], -1.41 (inactive).

As to `CO[C@H]1COC(=O)[C@@H](C)COC(=O)[C@H](Cc2ccccc2)NC(=O)CC=C[C@H]1C`, the composite z-score in [1] was -0.0116; in assay [5] it was -0.666; in assay [6], -0.0889; in [7], 0.268; in assay [8], 0.0916; in assay [9], 1.85. Also, the values for the z-score in assay [2], in assay [3] and in [4] were -0.317 (inactive), 0.432 (inactive) and -0.968 (inactive), respectively.

For the molecule `O=C(NCC(O)CO)[C@]1(Cc2ccccc2)N=C(c2ccc(OCCCO)cc2)O[C@@H]1c1ccccc1` (some centres undefined), the composite z-score in assay [1] is 0.454; in [5] it was 1.38; in [6], 0.633; in [7], 0.379; in assay [8], 1.81; in assay [9], -0.617. Further, the z-score in assay [2] is -3.91 (inactive); in [3] it was 0.171 (inactive); in assay [4], -1.08 (inactive).

On to `CO[C@H]1COC(=O)[C@@H](OCc2ccccc2)C=C[C@H](C)[C@@H](OC)COC(=O)[C@H](OCc2ccccc2)C=C[C@@H]1C`, for which the composite z-score in assay [1] is -0.115; in assay [5] it was -0.0864; in assay [6], -0.0695; in assay [7], 0.593; in [8] it was 0.128; in [9], 0.537. Besides, the z-score in assay [2] was -2.26 (inactive); in [3] it was 1.16 (inactive); in assay [4], -0.672 (inactive).

Consider `O=C1OCCC=C[C@H]2OC34C=CCN(Cc5ccccc5)C(=O)[C@H]3N(CCO)C(=O)[C@@H]4C12` (some centres undefined), for which the composite z-score in assay [1] is -0.17; in [5], -0.88; in assay [6], -0.285; in [7], -0.42; in assay [8], -0.261; in assay [9], -0.127. The z-score in assay [2] is -4.38 (inactive); in assay [3], -0.899 (inactive); in [4] it was -0.894 (inactive).

As to `CC(=O)NCCCC[C@@H]1NC(=O)[C@@H]2C[C@H](C(=O)NCCCCCCN(C)C)[C@H](c3ccc(O)cc3)N2C1=O`, the composite z-score in [1] came to 0.336; in [5], 1.24; in [6], 0.982; in [7], 1.49; in assay [8], 1.52; in assay [9], 1.43. Further, the z-score in assay [2] was -0.849 (inactive); in [3], 0.0043 (inactive); in assay [4], -1.19 (inactive).

Consider `COc1cc([C@@H]2N[C@H](C(=O)O)Cc3c2[nH]c2ccccc32)cc(OC)c1OC`, for which the composite z-score was 0.102 in assay [1]; 0.0855 in assay [5]; -0.0102 in assay [6]; 0.257 in assay [7]; 0.285 in assay [8]; 0.342 in [9]. For the same molecule, the figures for the z-score in assay [2], in assay [3] and in assay [4] were -1.81 (inactive), 0.108 (inactive) and -1.69 (inactive), respectively.

Turning to `COc1ccc([Si](C)(C)[C@H]2[C@H](CCO)O[C@@]3(C(=O)N(Cc4ccccc4)c4ccc(N5C(=O)c6cccc7cccc5c67)cc43)[C@@H]2C)cc1`, the composite z-score in [1] is -0.234; in [5] it was -0.3; in [6], -0.0791; in assay [7], -0.144; in assay [8], 0.0743; in assay [9], 0.145. The figures for the z-score in assay [2], in assay [3] and in assay [4] were -5.81 (inactive), 4.04 (inactive) and -1.36 (inactive), respectively.

For the molecule `CCN1C(C)=C(C(=O)OC)[C@@H](c2ccccc2)N2C(=O)[C@](O)(C(=O)OC)[C@@H](c3ccccc3)C(C(=O)c3ccccc3)=C12`, the composite z-score was 0.271 in assay [1]; 0.0306 in assay [5]; -0.0552 in [6]; 0.5 in [7]; 0.269 in [8]; 0.473 in [9]. The z-score in assay [2] is -1.49 (inactive); in assay [3], 1.55 (inactive); in assay [4] it was 0.214 (inactive).

In the case of `CO[C@H]1O[C@H](CO)[C@@H](OC(=O)CCc2ccccc2)[C@@H]2OC(=O)[C@H](Cc3cccc(Br)c3)C/C=C/C[C@@H](Cc3cccc(Br)c3)C(=O)O[C@@H]12`, the composite z-score in assay [1] was -0.0182; in assay [5], -0.115; in [6], -0.147; in [7] it was 1.07; in [8], 0.358; in assay [9], -0.149. Also, the z-score in [2] was -3.47 (inactive); in assay [3], -0.198 (inactive); in assay [4], -0.896 (inactive).

In the case of `[N-]=[N+]=Nc1ccccc1C[C@@]1(C(=O)N2CCOCC2)N=C(c2ccc(OCCCO)cc2)O[C@@H]1c1ccccc1N=[N+]=[N-]`, the composite z-score in [1] turned out to be 0.372; in [5], 0.955; in [6] it was 0.0982; in assay [7] it was 0.644; in [8], 0.407; in assay [9], 0.174. Besides, the results for the z-score in assay [2], in assay [3] and in assay [4] were -5.17 (inactive), 2.75 (inactive) and -1.37 (inactive), respectively.

On to `[N-]=[N+]=NCc1ccccc1C[C@@]1(C(=O)N2CCOCC2)N=C(c2ccc(OCCCO)cc2)O[C@@H]1c1ccccc1N=[N+]=[N-]`, for which the composite z-score was found to be 0.994 in assay [1]; 1.43 in [5]; 0.421 in [6]; 0.783 in assay [7]; 0.987 in assay [8]; 0.144 in assay [9]. The values for the z-score in assay [2], in assay [3] and in assay [4] were -3.63 (inactive), 0.218 (inactive) and -1.23 (inactive), respectively.

Turning to `CO[C@H]1COC(=O)[C@@H](Cc2ccccc2)NC(=O)[C@@H](C)COC(=O)CC=C[C@@H]1C`, the composite z-score in assay [1] was -0.0866; in assay [5], -0.282; in [6], -0.263; in [7], 0.379; in assay [8], -0.0112; in assay [9], 1.02. In addition, the z-score was 0.7 (inactive) in assay [2], 8.02 (active) in assay [3] and -0.445 (inactive) in assay [4].
